D2 ag-1 – HTS Assay for Allosteric Agonists of the Human D2 Dopamine Receptor: Primary Screen for Agonists; 340,000 tested, 0.53% active; D(2) dopamine receptor (Homo sapiens), P14416; activation, % at 2 µM; HEK293 T-REx D2 cells, calcium flux agonist mode;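 active = activation over 3 SD above normal in the single-dose calcium agonist read, cut at about 30% in these data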
Target sequence (P14416 whole entry, looked up): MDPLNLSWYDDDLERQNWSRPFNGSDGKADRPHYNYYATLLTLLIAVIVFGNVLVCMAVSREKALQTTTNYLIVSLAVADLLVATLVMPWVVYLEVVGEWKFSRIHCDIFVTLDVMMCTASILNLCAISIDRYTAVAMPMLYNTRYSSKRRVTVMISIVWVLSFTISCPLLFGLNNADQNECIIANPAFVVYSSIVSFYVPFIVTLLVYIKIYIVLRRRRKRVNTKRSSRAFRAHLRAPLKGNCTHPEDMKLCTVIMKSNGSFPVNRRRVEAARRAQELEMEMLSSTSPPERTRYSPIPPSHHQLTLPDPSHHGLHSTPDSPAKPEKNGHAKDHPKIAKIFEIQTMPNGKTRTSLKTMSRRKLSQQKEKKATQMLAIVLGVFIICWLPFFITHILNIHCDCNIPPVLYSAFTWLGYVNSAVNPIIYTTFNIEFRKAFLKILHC
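In this primary screen, compounds producing a positive calcium signal within 180 s of addition to tetracycline-induced, force-coupled HEK293 Trex D2 cells are flagged; cells are dye-loaded with a no-wash calcium kit beforehand.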
D2 ag-2 – Beta-Arrestin HTS for Positive Allosteric Modulators of the Human D2 Dopamine Receptor: Agonists | D(2) dopamine receptor (Homo sapiens), P14416 | activation, % (concentration not given with the values) | AID 624465, 2012 | DiscoveRx PathHunter D2 beta-arrestin, luminescence, 90 min; 100% = 57 uM dopamine signal | 360,000 tested, 0.084% active; in the data active = activation above about 40%; inconclusive = between about 15% and that limit
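Agonist mode: compounds alone added to overnight-plated D2 PathHunter cells for 90 min at 37 C, with 57 uM final dopamine (EC100) defining full response. Beta-arrestin recruitment detected by chemiluminescent reagent, read after 1 h at ambient temperature.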
D2 antag – HTS Assay for Allosteric Antagonists of the Human D2 Dopamine Receptor: Primary Screen for Antagonists. D(2) dopamine receptor (Homo sapiens), P14416. HEK293 TREx D2 cells, calcium flux, dopamine EC80. inhibition, % at 10 µM. 340,000 tested, 2% active; in the data active = inhibition above about 30%; inactive = below that, where a call was filed
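Read-out: kinetic calcium fluorescence (1 cycle/s) in inducible HEK293 T-REx D2 cells after an EC80 dopamine addition that followed 180 s compound preincubation. Loss of the dopamine response indicates antagonism.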
D2 PAM-1 – HTS Assay for Positive Allosteric Modulators of the Human D2 Dopamine Receptor: Primary Screen for Potentiators; D(2) dopamine receptor (Homo sapiens), P14416; HEK293 T-REx D2, calcium flux, EC20 dopamine potentiation; potentiation, % at 10 µM; 340,000 tested, 0.34% active;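 active = potentiation over 3 SD above the plate norm, cut at about 30% in these data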
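Potentiation of an EC20 dopamine calcium response is measured in a force-coupled, tetracycline-inducible Hek293 Trex D2 line. Compound-only kinetic reads over 180 s flag agonists before dopamine addition.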
D2 PAM-2 – Beta-Arrestin HTS for Positive Allosteric Modulators of the Human D2 Dopamine Receptor: Potentiators; 360,000 tested, 0.23% active; DiscoveRx D2 beta-arrestin cells, luminescence, 90 min; 100% = 57 uM dopamine signal; D(2) dopamine receptor (Homo sapiens), P14416; potentiation, % (no concentration beside the values); in the data active = potentiation above about 50%; inconclusive = mostly about 30% to 49%
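D2 cells co-treated with compound plus 50 nM dopamine (EC20) for 90 min at 37 deg C to detect potentiation. Beta-arrestin recruitment was read as enzyme-fragment luminescence after 1 h at ambient temperature. Full response was set by 57 uM dopamine.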
Large screens that a line does not name were inactive. Sampled rows, rich in hits. Any-hit rate of the full collection: about 2.4%.

Cc1cc(=O)oc2c(C)c(OCC(=O)N3CCN(c4ccc(F)cc4)CC3)ccc12	none
CCCOc1ccc(NC(=O)CC2C(=O)N(c3ccc(OC)cc3)C(=O)N2CCc2ccncc2)cc1 (centres undefined)	none (no result: D2 ag-1, D2 ag-2, D2 antag, D2 PAM-2)
CCc1cccc(NC(=O)c2c(N3CCCC3=O)c3cc(C)ccc3n2C)c1	none (no result: D2 ag-1, D2 ag-2, D2 antag, D2 PAM-2)
COc1ccc(NC(=O)C(C)Sc2cc(-c3ccccc3)nc(C)n2)cc1Cl (centres undefined)	none (no result: D2 ag-1, D2 ag-2, D2 antag, D2 PAM-2)
COc1ccc(COCC(O)CN(Cc2ccccc2)C(C)C)cc1OC (centres undefined)	D2 antag 31.1
Cn1c(CCN2CCCCC2)nc2cc(NS(=O)(=O)c3ccccc3)ccc21	D2 antag 38
O=C(Cn1c(=S)[nH]c2ccccc2c1=O)N1CCN(c2ccccc2)CC1	D2 antag 30.9
CCN(C(=O)COC(=O)/C(C#N)=C/c1ccc(OC)cc1)C1CCS(=O)(=O)C1 (centres undefined)	D2 antag 36
Cc1nn(-c2ccccc2)c(Cl)c1/C=N/NC(=O)CNC(=O)c1ccccc1Cl	D2 antag 46
O=C(O)CCS(=O)(=O)c1cccc2cccnc12	D2 antag 31
COc1cc(CNc2ncc(-c3ccc(Br)cc3)n2C)cc(OC)c1OC	none
Cc1noc(-c2ccc(NCc3ccccc3)c([N+](=O)[O-])c2)n1	none (no result: D2 ag-2, D2 antag, D2 PAM-2)
O=C1NC(=Nc2ccccc2)SC1Cc1ccccc1 (centres undefined)	D2 PAM-1 41
Cc1cc(C)c(C#N)c(SCc2cn3ccccc3n2)n1	none
CC1CCCCN1C(=O)C12CCC(C)(/C(=N/O)C1)C2(C)C (centres undefined)	D2 antag 35
COC(=O)c1cc(Cl)c(NC(=O)c2cc3ccccc3o2)cc1OC	D2 antag 32
O=C(Nc1cccc(C(F)(F)F)c1)C1CC(=O)N(CCc2ccccc2)C1 (centres undefined)	D2 antag 63
COC(=O)c1c(NC(=O)C(C)C)sc2c1C(C(=O)OC)CC2 (centres undefined)	D2 PAM-1 47
Cc1ccc(S(=O)(=O)N2CCN=C2SCc2ccc(Cl)c(Cl)c2)cc1	D2 antag 30.2
CCc1ccc(N/C(=N/c2nc(C)cc(C)n2)NC(C)=O)cc1	none
CCOC(=O)c1c(C)[nH]c(N=Nc2cccc(C)c2)c1C	D2 antag 32.7
COc1ccc(NS(=O)(=O)c2coc(C(N)=O)c2)cc1Cl	D2 antag 30.8
CC1CCN(CCCNC(=O)c2cc(Sc3ccc(F)cc3)nc3ccccc23)CC1	none (no result: D2 ag-2, D2 antag, D2 PAM-1, D2 PAM-2)
CCOC(=O)c1ccc(NC(=O)CSc2cn(CC(=O)N3CCCC3)c3ccccc23)cc1	none (no result: D2 ag-2, D2 antag, D2 PAM-2)
CC1CCC/C(=C\Nc2ccc(O)cc2)C1=O (centres undefined)	D2 PAM-2 53.9
Cc1ccc(/C=N\NC(=O)CCc2n[nH]c(=O)[nH]c2=O)o1	D2 PAM-1 50
CCCC12CN3CC(CCC)(CN(C1)C3c1ccc(OCc3ccccc3)cc1)C2=O (centres undefined)	none (no result: D2 ag-2, D2 antag, D2 PAM-2)
Oc1ccc2ccccc2c1C=NC12CN3CCN(CN(C3)C1)C2	D2 PAM-2 102 (no result: D2 ag-1, D2 antag, D2 PAM-1)
CCC(C(=O)Nc1ccccc1OC)n1c(C(=O)OC)cc2sc(Cl)cc21 (centres undefined)	none (no result: D2 ag-2, D2 antag, D2 PAM-2)
N#CC1=C(N)N(c2cccc(Cl)c2)C2=C(C(=O)CCC2)C1c1cc(CN2CCOCC2)cs1 (centres undefined)	none (no result: D2 ag-2, D2 antag, D2 PAM-2)
COc1ccc(OC)c(CCNC(=O)Cn2ccc3cc(S(=O)(=O)N4CCCC4)ccc32)c1	none
O=C(Cc1ccc(F)cc1)NCc1nc2cccnc2n1Cc1ccc(F)cc1	none (no result: D2 ag-2, D2 antag, D2 PAM-2)
Cc1cc(C(=O)NC2CCCC2)c2ccccc2n1	none (no result: D2 ag-1, D2 antag)
Cc1nc2c(c(C)c1CCC(=O)Nc1cccc(C(F)(F)F)c1)c(=O)n(C)c(=O)n2C	none (no result: D2 ag-2, D2 antag, D2 PAM-2)
Cc1ccc(-c2nc3sc(CCNC(=O)c4ccc(F)c(F)c4)c(C)n3n2)cc1	none (no result: D2 ag-2, D2 antag, D2 PAM-2)

Source: PubChem (National Center for Advancing Translational Sciences (NCATS))
